Conditions in all cases: mRNA level, 48 h; actives raise or lower the signal
Read-out in assay [1]: Cyclin Dependent Kinase Inhibitor 1A (CDKN1A), CDKN1A (gene 1026)
The assay can be described thus: LTEA_HepaRG_CDKN1A: Life Technologies and Expression Analysis (LTEA) Assay for Cyclin Dependent Kinase Inhibitor 1A (CDKN1A) using HepaRG (AID 2283450). In outline: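 Differentiated HepaRG cells in serum-free induction medium, exposed 48 h in duplicate to eight half-log concentrations up to 100 uM in 0.5% DMSO. mRNA measured by TaqMan qRT-PCR, normalized to ACTB, GAPDH, POLR2A; bidirectional fit versus DMSO.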

Read-out in assay [2]: Cyclin D1 (CCND1), CCND1 (gene 595)
Description: LTEA_HepaRG_CCND1: Life Technologies and Expression Analysis (LTEA) Assay for Cyclin D1 (CCND1) using HepaRG (AID 2283451). In outline: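 Differentiated HepaRG cells exposed 48 h in serum-free induction medium to eight half-log concentrations from 100 uM top, 0.5% DMSO, duplicates. CCND1 mRNA measured by Fluidigm TaqMan qRT-PCR, normalised to ACTB, GAPDH, POLR2A; bidirectional fit.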

Read-out in assay [3]: flavin-containing dimethylaniline monooxygenases 3 (FMO3), FMO3 (gene 2328)
The assay can be described thus: LTEA_HepaRG_FMO3: Life Technologies and Expression Analysis (LTEA) Assay for flavin-containing dimethylaniline monooxygenases 3 (FMO3) using HepaRG (AID 2283453).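 As to AC50: FMO3 transcript by TaqMan qRT-PCR normalized to ACTB GAPDH and POLR2A.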 The procedure, abridged:
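HepaRG, 48 h exposure, 8-pt half-log series from 100 uM, 0.5% DMSO vehicle, duplicates; FMO3 transcript by Fluidigm TaqMan qRT-PCR, housekeeping-normalized; gain/loss fit vs DMSO.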

Read-out in assay [4]: Cytochrome P450 (CYP1A1), CYP1A1 (gene 1543)
The assay can be described thus: LTEA_HepaRG_CYP1A1: Life Technologies and Expression Analysis (LTEA) Assay for Cytochrome P450 (CYP1A1) using HepaRG (AID 2283454). The procedure, abridged:
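Differentiated human HepaRG cells, after 48 h plating, exposed in duplicate for 48 h in serum-free induction medium to 8 half-log concentrations up to 100 uM in 0.5% DMSO. CYP1A1 mRNA by qRT-PCR, normalized to ACTB/GAPDH/POLR2A; bidirectional fit versus DMSO.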

Read-out in assay [5]: CFLAR gene, CFLAR (gene 8837)
The assay can be described thus: LTEA_HepaRG_CFLAR: Life Technologies and Expression Analysis (LTEA) Assay for CFLAR gene using HepaRG (AID 2283455). The procedure, abridged:
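HepaRG cells were plated for 48 h, switched to serum-free induction medium, then exposed in duplicate for 48 h to 8 concentrations (top 100 uM, half-log steps, 0.5% DMSO). CFLAR mRNA was measured by qRT-PCR, normalized to ACTB, GAPDH and POLR2A.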

Read-out in assay [6]: Forkhead box O1 (FOXO1), FOXO1 (gene 2308)
The assay can be described thus: LTEA_HepaRG_FOXO1: Life Technologies and Expression Analysis (LTEA) Assay for Forkhead box O1 (FOXO1) using HepaRG (AID 2283456). The procedure, abridged:
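Differentiated human HepaRG cells in serum-free induction medium were exposed in duplicate for 48 h to eight half-log concentrations (top 100 uM, 0.5% DMSO). FOXO1 mRNA was measured by TaqMan qRT-PCR, normalised to ACTB, GAPDH and POLR2A, and fitted bidirectionally against DMSO.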

Read-out in assay [7]: growth arrest and DNA damage 45 (GADD45A), GADD45A (gene 1647)
The assay can be described thus: LTEA_HepaRG_GADD45A: Life Technologies and Expression Analysis (LTEA) Assay for growth arrest and DNA damage 45 (GADD45A) using HepaRG (AID 2283458). In outline:
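Differentiated HepaRG cells were exposed in duplicate for 48 h in serum-free induction medium to 8-point half-log concentrations up to 100 uM in 0.5% DMSO. GADD45A mRNA was measured by TaqMan qRT-PCR, normalized to ACTB, GAPDH and POLR2A, with bidirectional fitting versus DMSO.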

Read-out in assay [8]: Forkhead box O3 (FOXO3), FOXO3 (gene 2309)
The assay can be described thus: LTEA_HepaRG_FOXO3: Life Technologies and Expression Analysis (LTEA) Assay for Forkhead box O3 (FOXO3) using HepaRG (AID 2283459). In outline: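 Differentiated human HepaRG cells in serum-free induction medium were exposed in duplicate for 48 h to eight half-log concentrations up to 100 uM in 0.5% DMSO. FOXO3 mRNA was quantified by qRT-PCR, normalized to ACTB, GAPDH and POLR2A, with bidirectional fitting versus DMSO.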

Read-out in assay [9]: ABC Transporter (ABCB1), ABCB1 (gene 5243)
The assay can be described thus: LTEA_HepaRG_ABCB1: Life Technologies and Expression Analysis (LTEA) Assay for ABC Transporter (ABCB1) using HepaRG (AID 2283460). The procedure, abridged: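 Differentiated human HepaRG cells, plated 48 h then switched to serum-free induction medium, were exposed in duplicate to eight half-log concentrations up to 100 uM in 0.5% DMSO for 48 h. ABCB1 mRNA was measured by TaqMan qRT-PCR, normalized to ACTB/GAPDH/POLR2A.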

Read-out in assay [10]: ABC Transporter (ABCC3), ABCC3 (gene 8714)
The assay can be described thus: LTEA_HepaRG_ABCC3: Life Technologies and Expression Analysis (LTEA) Assay for ABC Transporter (ABCC3) using HepaRG (AID 2283462). The procedure, abridged: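 Differentiated human HepaRG cells exposed 48 h in serum-free induction medium, 0.5% DMSO vehicle, 8-point half-log series to 100 uM in duplicate. ABCC3 mRNA by qRT-PCR, normalised to ACTB, GAPDH, POLR2A; bidirectional fit vs DMSO.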

Read-out in assay [11]: ABC Transporter (ABCB11), ABCB11 (gene 8647)
The assay can be described thus: LTEA_HepaRG_ABCB11: Life Technologies and Expression Analysis (LTEA) Assay for ABC Transporter (ABCB11) using HepaRG (AID 2283463). In outline:
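Differentiated human HepaRG cells were exposed for 48 h in serum-free induction medium to eight half-log concentrations up to 100 uM in 0.5% DMSO. ABCB11 mRNA was quantified by qRT-PCR, normalized to ACTB, GAPDH and POLR2A, and fitted bidirectionally versus DMSO.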

Read-out in assay [12]: ABC Transporter (ABCC2), ABCC2 (gene 1244)
Description: LTEA_HepaRG_ABCC2: Life Technologies and Expression Analysis (LTEA) Assay for ABC Transporter (ABCC2) using HepaRG (AID 2283464). In outline: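 Differentiated HepaRG cells in serum-free induction medium exposed 48 h to eight half-log concentrations up to 100 uM, 0.5% DMSO, in duplicate. ABCC2 mRNA measured by qRT-PCR (TaqMan, Fluidigm), normalized to ACTB, GAPDH and POLR2A. Fitted in both directions against DMSO.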

Read-out in assay [13]: Broad substrate specificity ATP-binding cassette transporter ABCG2 (Homo sapiens) (UniProt Q9UNQ0)
The assay can be described thus: LTEA_HepaRG_ABCG2: Life Technologies and Expression Analysis (LTEA) Assay for ABC Transporter (ABCG2) using HepaRG (AID 2283465). In outline: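 Differentiated HepaRG cells in serum-free induction medium were exposed for 48 h, in duplicate, to eight half-log concentrations up to 100 uM in 0.5% DMSO. ABCG2 mRNA was measured by TaqMan qRT-PCR, normalized to ACTB, GAPDH and POLR2A, and fitted bidirectionally versus DMSO.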

Read-out in assay [14]: ATP-citrate lyase (ACLY), ACLY (gene 47)
Description: LTEA_HepaRG_ACLY: Life Technologies and Expression Analysis (LTEA) Assay for ATP-citrate lyase (ACLY) using HepaRG (AID 2283466). The procedure, abridged:
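Differentiated human HepaRG cells in serum-free induction medium exposed 48 h, in duplicate, to eight half-log concentrations from 100 uM top in 0.5% DMSO; ACLY mRNA measured by qRT-PCR, normalized to ACTB, GAPDH, POLR2A, fitted bidirectionally versus DMSO.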

Read-out in assay [15]: Alkaline Phosphatase, Placental (ALPP) gene, ALPP (gene 250)
Description: LTEA_HepaRG_ALPP: Life Technologies and Expression Analysis (LTEA) Assay for Alkaline Phosphatase, Placental (ALPP) gene using HepaRG (AID 2283468). In outline:
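HepaRG cells plated 48 h, then exposed in duplicate for 48 h in serum-free induction medium to 8-point half-log series from 100 uM in 0.5% DMSO. ALPP mRNA by TaqMan qRT-PCR, normalized to ACTB/GAPDH/POLR2A; bidirectional fit versus DMSO.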

Read-out in assay [16]: Bcl-2 (BAD) gene, BAD (gene 572)
Description: LTEA_HepaRG_BAD: Life Technologies and Expression Analysis (LTEA) Assay for Bcl-2 (BAD) gene using HepaRG (AID 2283469). In outline:
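Differentiated human HepaRG cells in serum-free induction medium were exposed in duplicate for 48 h to eight concentrations (top 100 uM, half-log steps, 0.5% DMSO). BAD mRNA was quantified by qRT-PCR normalised to ACTB, GAPDH and POLR2A, with bidirectional fitting versus DMSO.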

Read-out in assay [17]: growth arrest and DNA damage 45 (GADD45B), GADD45B (gene 4616)
Description: LTEA_HepaRG_GADD45B: Life Technologies and Expression Analysis (LTEA) Assay for growth arrest and DNA damage 45 (GADD45B) using HepaRG (AID 2283461). In outline:
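Differentiated human HepaRG cells in serum-free induction medium exposed 48 h in duplicate to eight concentrations, top 100 uM, half-log steps, 0.5% DMSO. GADD45B mRNA by TaqMan qRT-PCR, normalized to ACTB, GAPDH, POLR2A; bidirectional fit versus DMSO.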

Read-out in assay [18]: catalase (CAT), CAT (gene 847)
Description: LTEA_HepaRG_CAT: Life Technologies and Expression Analysis (LTEA) Assay for catalase (CAT) using HepaRG (AID 2283452). The procedure, abridged: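 Differentiated HepaRG cells in serum-free induction medium were dosed 48 h in duplicate, eight half-log concentrations from 100 uM in 0.5% DMSO. Transcript measured by TaqMan qRT-PCR, normalised to ACTB/GAPDH/POLR2A, fitted bidirectionally against DMSO.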

Read-out in assay [19]: Peroxisomal acyl-coenzyme A oxidase 1 (ACOX1) gene, ACOX1 (gene 51)
The assay can be described thus: LTEA_HepaRG_ACOX1: Life Technologies and Expression Analysis (LTEA) Assay for Peroxisomal acyl-coenzyme A oxidase 1 (ACOX1) gene using HepaRG (AID 2283467). In outline:
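Differentiated human HepaRG cells were exposed in duplicate for 48 h in serum-free induction medium to eight half-log concentrations up to 100 uM in 0.5% DMSO. ACOX1 mRNA was then quantified by TaqMan qRT-PCR, normalized to ACTB, GAPDH and POLR2A.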

Structures are written as SMILES. Active and inactive are the calls of the source. The calls were made as follows: active = hit-call score of the fitted dose curve at least 0.9, where 1 is the maximum; inactive = score below 0.9.

One may read the AC50 as the concentration at which the activity in the assay is half-maximal.

Broad substrate specificity ATP-binding cassette transporter ABCG2 (Homo sapiens), sequence (Q9UNQ0 whole entry, looked up): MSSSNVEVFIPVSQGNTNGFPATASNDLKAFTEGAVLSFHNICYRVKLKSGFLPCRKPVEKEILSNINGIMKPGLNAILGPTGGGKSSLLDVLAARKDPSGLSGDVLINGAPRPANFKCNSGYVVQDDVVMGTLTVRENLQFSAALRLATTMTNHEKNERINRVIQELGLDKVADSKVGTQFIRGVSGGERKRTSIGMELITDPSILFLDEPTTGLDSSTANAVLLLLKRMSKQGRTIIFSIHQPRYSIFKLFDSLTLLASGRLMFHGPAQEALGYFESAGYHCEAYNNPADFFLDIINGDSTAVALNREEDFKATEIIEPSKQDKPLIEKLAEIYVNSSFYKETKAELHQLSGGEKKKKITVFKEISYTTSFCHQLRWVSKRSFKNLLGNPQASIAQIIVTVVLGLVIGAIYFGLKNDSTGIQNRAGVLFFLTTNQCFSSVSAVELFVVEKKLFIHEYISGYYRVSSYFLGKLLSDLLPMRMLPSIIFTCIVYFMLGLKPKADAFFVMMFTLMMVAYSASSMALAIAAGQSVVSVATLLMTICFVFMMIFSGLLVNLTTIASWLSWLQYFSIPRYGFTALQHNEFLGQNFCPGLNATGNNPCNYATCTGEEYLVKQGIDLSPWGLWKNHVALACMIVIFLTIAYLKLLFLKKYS

In the case of `CCc1nc(N)nc(N)c1-c1ccc(Cl)cc1`, the AC50 in assay [1] is 70.2 µM (active); in assay [3], 69.4 µM (active); in assay [7] it was 27.2 µM (active); in [10] it was 74.5 µM (active); in assay [11] it was 33 µM (active); in [14], 80.4 µM (active). Also, the AC50 in [15] was 44.2 µM (active). The compound was classed as inactive in [2], in assay [4], in assay [5], in assay [6], in assay [8] and in [9]. Also, the compound was called inactive in [12], in assay [13] and in [16].

On to `CCCCCCC(C=O)=Cc1ccccc1`, for which the outcome in [1], in assay [2], in assay [3], in [4], in [5] and in [6] was inactive. Besides, the result in [7], in [8], in assay [9], in assay [17], in assay [10] and in [11] was inactive. In addition, the call in [12], in assay [13], in assay [14], in assay [15] and in assay [16] was inactive.

With `COC(=O)CCC(=O)OC`, the compound was classed as inactive in [2], in assay [18], in [3], in assay [5], in [6] and in [7]. The outcome in assay [8], in assay [9], in assay [17], in assay [10], in [11] and in assay [12] was inactive. The compound was called inactive in assay [13], in [14], in assay [19], in assay [15] and in [16]. The AC50 in assay [4] was 50 µM (active).

On to `Cc1cn([C@H]2C=C[C@@H](CO)O2)c(=O)[nH]c1=O`, for which the call in [1], in [2], in [3], in assay [5], in [6] and in [7] was inactive. The outcome in assay [8], in [9], in assay [17], in assay [10], in [11] and in assay [12] was inactive. The outcome in assay [13], in assay [14] and in [15] was inactive. Besides, the AC50 in assay [4] was 69.4 µM (active).

The values are drawn from PubChem BioAssay (EPA / NIEHS).
